The text below walks through data of PubChem BioAssay (EPA / NIEHS).

Several values for one entry are separate records, joined by “and”; a condition that tells them apart may be missing. Equal values may be shown once. Inconclusive results are not listed. Activity calls are given as the source filed them. Rule for the calls, unless noted: active = hit-call score of the fitted dose curve at least 0.9, where 1 is the maximum; inactive = score below 0.9.

Assay [1] in a line: BSK_BT_PBMCCytotoxicity: PBMC Cytotoxicity Assessment in the BioMAP Diversity Plus: BT Assay (AID 2284225).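 Note: PBMC viability measured by Alamar Blue dye reduction fluorescence.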 The note with it: primary human B cells with PBMC. In outline:
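75,000 cells/well; cpd 1 h → SEB + TSST-1 (20 ng/mL final each) → 90 h → Alamar Blue 6 h → fluor. 546/580 nm. DMSO = neg. control/baseline.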

Read-out in assay [2]: Secreted IgG (sIgG), gene 3500
The experiment in a line: BSK_BT_sIgG: BioMAP Diversity Plus: BT Assay for Secreted IgG (sIgG) Biomarker Activity (AID 2284226). The note with it: primary human B cells with PBMC. In outline:
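Secreted IgG from a human primary B cell–PBMC co-culture was measured by ELISA 24 hours after dosing, with DMSO defining baseline activity.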

Assay [3] in a line: BSK_BT_Bcell_Proliferation: Viability Assessment in the BioMAP Diversity Plus: BT Assay for B cell Proliferation (AID 2284227). The note with it: primary human B cells with PBMC. In outline:
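SRB-based protein staining (0.1% SRB after 10% TCA fixation, 560 nm) quantifies proliferation in human B cells co-cultured with PBMC, 72 h post-dosing, with signal gain scored relative to DMSO negative control.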

Read-out in assay [4]: Interleukin 6 (IL6), IL6 (gene 3569)
The experiment in a line: BSK_BT_xIL6: BioMAP Diversity Plus: BT Assay for Interleukin 6 (IL6) Biomarker Activity (AID 2284228). The note with it: primary human B cells with PBMC. In outline:
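IL-6 secretion measured (Luminex xMAP) in human primary B cell + PBMC co-culture at 24 h of chemical exposure; DMSO served as negative control and activity baseline, with curves fitted for increase.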

Read-out in assay [5]: Interleukin 17A (IL17A), IL17A (gene 3605)
The experiment in a line: BSK_BT_xIL17A: BioMAP Diversity Plus: BT Assay for Interleukin 17A (IL17A) Biomarker Activity (AID 2284229). The conditions noted are these: primary human B cells with PBMC. In outline:
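Human primary B cells plus PBMC, treated 24 h with chemicals; supernatant IL-17A quantified on Luminex xMAP beads. Gain of signal over DMSO control scored as activity.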

Read-out in assay [6]: Tumor necrosis factor (Homo sapiens) (UniProt P01375)
The experiment in a line: BSK_BT_xTNFa: BioMAP Diversity Plus: BT Assay for Tumor necrosis factor alpha (TNF-alpha) Biomarker Activity (AID 2284230). The note with it: primary human B cells with PBMC. In outline:
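Compounds were added to a B cell plus PBMC co-culture, and after 24 h secreted TNF-alpha was quantified with Luminex xMAP technology, with responses fitted upward from the DMSO control.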

Read-out in assay [7]: Vascular cell adhesion molecule 1 (VCAM1), VCAM1 (gene 7412)
The experiment in a line: BSK_MyoF_VCAM1: BioMAP Diversity Plus: MyoF Assay for Vascular cell adhesion molecule 1 (VCAM1) Biomarker Activity (AID 2284231). The conditions noted are these: primary human lung fibroblasts. In outline:
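VCAM-1 levels, lung fibroblasts, ELISA, 24 h exposure, increase scored relative to DMSO.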

Read-out in assay [8]: Collagen I, COL1A1 (gene 1277)
The experiment in a line: BSK_MyoF_CollagenI: BioMAP Diversity Plus: MyoF Assay for Collagen I Biomarker Activity (AID 2284238). The conditions noted are these: primary human lung fibroblasts. In outline:
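Measured by ELISA: Collagen I from human lung fibroblasts 24 h after compound addition, analysed for signal gain with DMSO as baseline; overt toxicity read from SRB staining of parallel cultures at the same time.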

Read-out in assay [9]: Collagen III, COL3A1 (gene 1281)
The experiment in a line: BSK_MyoF_CollagenIII: BioMAP Diversity Plus: MyoF Assay for Collagen III Biomarker Activity (AID 2284239). The note with it: primary human lung fibroblasts. In outline: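 Multiplexed cell assay in lung fibroblasts, harvested at 24 h post-dose. Collagen III detected by ELISA, with positive-direction fitting relative to DMSO vehicle.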

Assay [10] is described as follows: TAMU_HCS_1.5hr_SingleDonor1434_Cytotoxicity: Cytotoxicity Assessment using High-content Screening (HCS) Fluorescent Imaging for the Texas A&M University (TAMU) 1.5-hr Human Induced Pluripotent Stem Cell (iPSC)-derived Cardiotoxicity Assay (AID 2284234; active = hit-call score of the fitted dose curve at least 0.9, where 1 is the maximum). In outline:
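Human iPSC-derived cardiomyocytes dosed at 0.2, 1, 10, 100 uM final (0.5% DMSO) for 90 min at 37 C. Hoechst 33342-stained nuclei counted by 10x high-content imaging; POD is EC10, a 10% drop in total cell count versus DMSO.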

Assay [11] is described as follows: TAMU_PeakParms_SingleDonor1434_QT: Texas A&M University (TAMU) 1.5-hr Human Induced Pluripotent Stem Cell (iPSC)-derived Cardiomyocytes Calcium (Ca+2) Flux Assay for Cardiotoxicity: QT (decay-rise ratio) (AID 2284235; active = hit-call score of the fitted dose curve at least 0.9, where 1 is the maximum). In outline: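 iPSC-derived cardiomyocytes (single donor 1434) dosed at 0.2, 1, 10, 100 uM final in 0.5% DMSO, 90 min at 37C. Ca2+ flux fluorescence decay/rise ratio; EC05 (5% increase versus DMSO) as POD, excluding beat-arrest and severe-notch data.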

The nature of assay [12]: CCTE_Mundy_HCI_hNP1_Casp3_7: CCTE's Caspase-Glo 3/7 Assay in human neuroprogenitor cells for Apoptosis, Mundy Lab (AID 2284240). In outline:
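Neuroepithelial-lineage stem cells from WA09 embryonic cells were treated with chemicals after 40–44 h of culture. Twenty-four hours later, caspase-3/7 activation was detected luminescently after a 30 min room-temperature reagent step, with DMSO as baseline.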

Assay [13] can be described thus: CCTE_Mundy_HCI_hNP1_CellTiter: CCTE's Cell Titer-Glo 2 Assay in human neuroprogenitor cells for Viability, Mundy Lab (AID 2284241; active = hit-call score of the fitted dose curve at least 0.9, where 1 is the maximum). In outline:
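Measures ATP content in human neural progenitors derived from WA09 embryonic cells. Read-out at 26.5 hours after dosing, with DMSO serving as the negative control and baseline.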

Sequence of Tumor necrosis factor (Homo sapiens) (P01375 whole entry, looked up): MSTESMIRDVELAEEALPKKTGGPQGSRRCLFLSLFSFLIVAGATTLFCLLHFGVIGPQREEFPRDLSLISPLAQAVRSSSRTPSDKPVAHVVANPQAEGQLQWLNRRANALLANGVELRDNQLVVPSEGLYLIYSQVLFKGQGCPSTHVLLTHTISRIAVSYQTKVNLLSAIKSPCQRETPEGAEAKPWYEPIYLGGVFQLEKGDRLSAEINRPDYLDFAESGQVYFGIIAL

As for `COC(=O)c1sccc1S(=O)(=O)NC(=O)Nc1nc(C)nc(OC)n1`, the outcome in assay [1], in assay [2], in assay [3], in [4], in [5] and in assay [6] was inactive. Besides, the outcome in assay [7], in assay [8] and in assay [9] was inactive.
As to `CC(C)CCCCCCOC(=O)c1ccccc1C(=O)OCCCCCCC(C)C`, the result in assay [1], in assay [2], in [3], in assay [4], in assay [5] and in assay [6] was inactive. Also, the outcome in assay [7], in [8] and in assay [9] was inactive.
On to `Oc1cccc2cccnc12`, for which the compound was classed as inactive in assay [10] and in assay [11].
As to `CCOP(=S)(OCC)SCCS(=O)(=O)CC`, the result in [1], in assay [2], in [3], in assay [4], in assay [5] and in [6] was inactive. Besides, the outcome in assay [7], in assay [8] and in assay [9] was inactive.
Turning to `CCNc1nc(NC(C)(C)C)nc(SC)n1`, the result in [1], in assay [3], in [4], in assay [5], in assay [8] and in assay [9] was inactive. Besides, the AC50 in [2] was 26.7 µM (active); in [6], 20 µM (active); in assay [7] it was 20 µM (active).
On to `O=C(O)C(F)(F)C(F)(F)C(F)(F)C(F)(F)C(F)(F)C(F)(F)C(F)(F)C(F)(F)C(F)(F)C(F)(F)F`, for which the outcome in assay [1], in assay [2], in assay [3], in [4], in assay [5] and in assay [6] was inactive. Also, the AC50 in [7] was 4.85 µM (active) and 4.92 µM (active); in assay [8], 2.19 µM (active) and 2.25 µM (active); in assay [9], 2.59 µM (active) and 2.58 µM (active).
Consider `OCc1ccco1`, for which the result in assay [1], in assay [4], in assay [5], in assay [6], in assay [7] and in assay [8] was inactive. The outcome in assay [9] was inactive. Moreover, the AC50 in [2] was 26.1 µM (active); in assay [3], 26.7 µM (active).
In the case of `CCOC(=O)/C=C(C)/C=C/C[C@@H](C)CCCC(C)C`, the AC50 is 23.7 µM (active) in assay [1]; 20 µM (active) in [2]; 27 µM (active) in assay [3]; 20.8 µM (active) in assay [4]; 20 µM (active) in assay [5]; 30.6 µM (active) in assay [6]. Besides, the AC50 in [7] is 29.2 µM (active); in assay [8], 32.5 µM (active); in assay [9], 30.6 µM (active).
In the case of `Nc1ncc([N+](=O)[O-])s1`, the result in assay [1], in assay [2], in [3], in assay [4], in assay [5] and in [6] was inactive. Further, the result in assay [7], in assay [8] and in [9] was inactive.
As for `CCCCC(CC)CO[N+](=O)[O-]` (stereo not given), the result in assay [1], in assay [2], in assay [3], in assay [4], in assay [5] and in assay [6] was inactive. Moreover, the result in assay [7], in assay [8] and in [9] was inactive.
For the compound `COP(=S)(OC)Oc1c(Cl)cc(C)cc1Cl`, the figures for the AC50 in assay [1], in assay [2] and in assay [5] were 14.5 µM (active), 22.9 µM (active) and 10.7 µM (active), respectively. Also, the outcome in assay [3], in assay [4], in assay [6], in assay [7], in assay [8] and in assay [9] was inactive.
In the case of `O=C(OC1CCCCC1)c1ccccc1C(=O)OC1CCCCC1`, the AC50 in [1] was 34.8 µM (active); in [2] it was 34.2 µM (active); in assay [3], 31.7 µM (active); in assay [4] it was 28.3 µM (active); in assay [5], 20.9 µM (active); in assay [6] it was 32.1 µM (active). Moreover, the figures for the AC50 in [7], in assay [8] and in assay [9] were 20.9 µM (active), 13 µM (active) and 16.6 µM (active), respectively.
Regarding `NC(=S)Nc1ccccc1`, the result in [1], in assay [2], in assay [3], in assay [4], in [5] and in assay [6] was inactive. Also, the result in [7], in [8] and in assay [9] was inactive.
In the case of `O=Cc1cccc(Oc2ccccc2)c1`, the outcome in [1], in assay [2], in [3], in assay [5], in [6] and in [7] was inactive. In addition, the result in assay [8] and in assay [9] was inactive. In [4], the AC50 is 5.07 µM (active).
Consider `O=S(=O)(c1ccc(Cl)cc1)c1ccc(Cl)cc1`, for which the outcome in assay [1], in assay [2], in assay [3], in assay [4], in assay [5] and in assay [6] was inactive. Besides, the result in assay [7], in assay [8] and in [9] was inactive.
With `Oc1ccc(-c2ccccc2)cc1`, the result in [1], in [3], in assay [4], in assay [5], in assay [6] and in [7] was inactive. In addition, in assay [8], the outcome was inactive. The AC50 in assay [9] is 0.414 µM (active).
Take `Nc1cccc2ccccc12`: the result in assay [1], in assay [2], in assay [4], in assay [5], in assay [6] and in [7] was inactive. Further, the outcome in assay [8] was inactive. In addition, the results for the AC50 in assay [3] and in assay [9] were 20 µM (active) and 14.5 µM (active), respectively.
As for `CC(C)(C)c1cc(O)ccc1O`, the AC50 in assay [10] was 50 µM (active). Besides, the outcome in assay [11] was inactive.
On to `COP(=S)(OC)Oc1cc(Cl)c(Cl)cc1Cl`, for which the result in [1], in assay [3], in assay [4], in assay [5], in [6] and in assay [8] was inactive. The outcome in assay [9] was inactive. Also, the half-maximal activity concentration (AC50) was 34.3 µM (active) in assay [2] and 31.1 µM (active) in assay [7].
In the case of `BrCCBr`, the result in assay [1], in assay [2], in [3], in [4], in [5] and in [6] was inactive. Moreover, the outcome in [7], in [8] and in [9] was inactive.
Regarding `O=C(O)C(F)(F)C(F)(F)C(F)(F)C(F)(F)C(F)(F)C(F)(F)F`, the outcome in assay [1], in assay [2], in [3], in [4], in assay [5] and in assay [6] was inactive. The result in [7], in assay [8], in assay [9], in assay [12] and in assay [13] was inactive.
In the case of `CCSC(C)CC1CC(=O)C(C(CC)=NOC/C=C/Cl)=C(O)C1` (stereo not given), the outcome in assay [1], in assay [2], in assay [3], in assay [4], in assay [5] and in assay [6] was inactive. Moreover, the result in assay [7], in [8] and in [9] was inactive.
